Assay outcomes deposited in PubChem by several laboratories.
ALR inh: blocks human ALR sulfhydryl oxidase activity; P55789; purified ALR, DTT oxidation, H2O2 HRP-luminol luminescence; inhibition, % (test concentration not listed); hit rate 3.8% among 290,000;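 active = mean replicate inhibition above about 79%, with every replicate also reaching it, limit read from the data; inconclusive = only one of the two criteria met; inactive = mean below limit and not every replicate reaching it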
Target sequence (P55789 whole entry, looked up): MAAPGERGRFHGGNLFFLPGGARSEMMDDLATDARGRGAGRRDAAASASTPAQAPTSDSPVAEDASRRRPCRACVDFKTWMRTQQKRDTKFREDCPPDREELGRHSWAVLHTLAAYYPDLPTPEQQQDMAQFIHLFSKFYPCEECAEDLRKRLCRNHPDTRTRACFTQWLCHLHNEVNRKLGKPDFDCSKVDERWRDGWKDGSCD
Rtt109 Vps75: C. albicans Rtt109 histone acetyltransferase inhibition. Q5AAJ8. purified Rtt109/Vps75, ThioGlo CoA-SH fluorescence, 4 h. inhibition, % at 34.9 µM. hit rate 0.16% among 330,000. AID 540336;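 active = inhibition of at least 50% in every replicate; inconclusive = best replicate reaches 50% inhibition but some replicates fall short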
PRMT1 FP inh: inhibitors of human PRMT1 | Q99873 | recombinant PRMT1, activity-based probe fluorescence polarization | inhibition, % at 2.79 µM | hit rate 1.3% among 370,000 | AID 652257;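 active = inhibition above about 21% made by adding two undisclosed values, limit read from the data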
Target sequence (Q99873 whole entry, looked up): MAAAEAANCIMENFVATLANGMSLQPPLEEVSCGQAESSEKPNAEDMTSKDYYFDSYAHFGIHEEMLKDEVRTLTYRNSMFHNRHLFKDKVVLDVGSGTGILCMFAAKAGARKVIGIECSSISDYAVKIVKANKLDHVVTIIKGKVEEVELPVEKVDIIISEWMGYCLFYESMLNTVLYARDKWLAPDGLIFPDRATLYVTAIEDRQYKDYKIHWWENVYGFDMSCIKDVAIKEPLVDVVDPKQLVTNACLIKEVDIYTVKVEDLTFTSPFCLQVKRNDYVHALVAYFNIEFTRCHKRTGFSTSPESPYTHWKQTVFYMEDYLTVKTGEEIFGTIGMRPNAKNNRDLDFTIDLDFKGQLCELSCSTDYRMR
LANA-H2A inh: blocks KSHV LANA binding to histone H2A/H2B. cell-free LANA-H2A/H2B peptide, fluorescence polarization. AID 2629. inhibition, % (concentration not given with the values). hit rate 0.6% among 320,000. Q9QR71; in the data active = inhibition mostly above about 10%, no sharp cut-off; inactive = mostly below about 6.7%
rCAG binder: r(CAG) repeat RNA binding | TO-PRO-1 dye displacement fluorescence | inhibition, % at 3 µM | hit rate 1.3% among 370,000 | AID 651821;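 active = inhibition above the plate cutoff, the mean of all test compounds on that plate plus 3 SD, cut at about 35% in these data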;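 also: 0% = DMSO alone and 100% = 100 µM mitoxantrone as full dye displacement; higher means more dye released from RNA so lower well fluorescence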
ABHD5 PLIN5 PPI: ABHD5-PLIN5 protein interaction inhibition; Q00G26+Q8WTS1; Split G. princeps luciferase complementation, luminescence, 4 h; inhibition, % at 4 µM; hit rate 0.78% among 360,000;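 active = inhibition above the mean inhibition across every tested compound plus 3 SD, cut at about 22% in these data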;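 also: 0% = DMSO only wells and the 100% control is not disclosed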
Numbers without * were called inactive; u = inconclusive; x = not tested or not shown; ! = a repeat was not active. An excerpt weighted towards active compounds, which were near 5.9% of everything screened.

SMILES	ALR inh	Rtt109 Vps75	PRMT1 FP inh	LANA-H2A inh	rCAG binder	ABHD5 PLIN5 PPI
CS(=O)(=O)c1cccc(C(=O)Nc2cccc(-c3nc4ccccc4[nH]3)c2)c1	99*	18	4	2	9	5
C[C@H](CO)N1C[C@H](C)[C@H](CN(C)Cc2ccc(Oc3ccccc3)cc2)Oc2cc(Br)ccc2S1(=O)=O	x	x	3	x	6	-5
O=C1OCC(CO)(CO)N=C1NNc1ccc(Cl)c(Cl)c1	100*	3	-2	-5	2	-6
O=C(O)CCc1ccc(-c2cccs2)n1CC1CCCO1 (stereo not given)	99*	-30	15	2	12	4
Cc1ccc(C2C(C#N)=C(N)Oc3n[nH]c(-c4cccnc4)c32)o1 (stereo not given)	7	2	2	3	1	-23
O=C1C=C(O)c2cccc(O)c2C1=O	-21	8	25*	-2	19	-22
O=C(C#Cc1cccc([N+](=O)[O-])c1)c1ccccc1	12	4	x	9	x	30*
O=C(NC(=S)Nc1ccccc1)c1ccc(Br)o1	13	0	-1	6	1	2
CC(C)[C@H](N)C(=O)N[C@H](C(=O)N1CCC2CCN(Cc3ccccc3)CC21)C(C)C (stereo not given in full)	x	x	1	x	1	x
CC(=O)N1CCC(Nc2ccc(C)cc2)CC1	98*	-12	1	1	0	-1
COc1ccccc1/C=C1/C(=O)ON=C1C	98*	9	0	2	-3	5
CC1(C(=O)NCc2cccs2)CCN1C(=O)Cc1cccc2ccccc12 (stereo not given)	x	x	-2	x	-2	9
CCOc1ccc(NC2CCN(C(C)=O)CC2)cc1	91*	-1	6	0	2	-4
COc1ccccc1CCn1cnc(-c2ccc(F)cc2)c1C(C)C	x	x	-3	x	-1	x
COc1cc(/C=C2/C(=O)N(c3ccc(C(=O)O)cc3)N=C2C)cc(OC)c1O	93*	-1	5	1	-3	-5
O=C(N/N=C/c1c(O)n(-c2ccc(Cl)cn2)c(=O)c2ccccc12)C1CC1	95*	14	2	-3	0	4
C#CCOCCOCCOCCNc1nc(N2CCN(C(=O)CCCCCCCCCCNC(=O)[C@@H](CCSC)n3cc(CCO)nn3)CC2)nc(N2CCN(C(=O)CCCCCCCCCCNC(=O)[C@H](CCCN=C(N)N)n3cc(C[C@@H](C)CC)nn3)CC2)n1	-3	u	x	2	x	64*
COC(=O)[C@@H](N[C@H](/C=C/c1ccccc1)[C@@H](O)Cc1ccccc1)C(C)C	x	x	-5	x	2	x
CCCc1cc(C(=O)OCC(=O)NCCc2ccccc2)sc1C	x	x	-2	x	2	0
CCOn1c(=O)c(-c2cccc3ccccc23)[n+]([O-])c2ccccc21	0	11	3	0	-3	3
COc1ccccc1C(=O)C1CCCN(C(=O)CSc2ccccn2)C1 (stereo not given)	x	17	9	4	-6	-8
Cc1noc(NS(=O)(=O)c2ccc(NC(=O)CSc3ncccn3)cc2)c1C	98*	-19	5	0	1	-5
COC(=O)C1CN(Cc2ccc(Cl)cc2)CCS(=O)(=O)N1Cc1cn(Cc2ccc(OC)cc2)nn1 (stereo not given)	x	x	-2	x	1	x
CC1(Cc2ccc(OC(F)(F)F)cc2)C(=O)Nc2c(Cl)ccc(Cl)c21 (stereo not given)	x	x	1	x	-3	-9
CCOC(=O)c1[nH]c(=S)[nH]c1C	x	9	8	x	0	-7
SMILES	ALR inh	Rtt109 Vps75	PRMT1 FP inh	LANA-H2A inh	rCAG binder	ABHD5 PLIN5 PPI
CCCCCCCCCCn1c2c(c(=N)c3c1CCC3)CCC2	-1	77*	-4	3	15	23*
O[C@H](COc1cccc(Br)c1)CN1CCC(C(O)(c2ccccc2)c2ccccc2)CC1	x	x	-1	x	1	x
COc1ccc(-c2ccc3nncn3c2)cn1	x	x	6	x	2	2
O=C(CSC1=NCCS1)Nc1cccc2ccccc12	98*	7	21	-4	4	-8
COC(=O)[C@]12C[C@H](CC(=O)NCCc3ccccc3OC)C(=O)N(Cc3ccccc3)C1=C[C@H](C(C)(C)C)O[C@@H]2C	x	x	-3	x	1	x
Cc1ccc(NC2c3ncccc3C(=O)N2C2CCCCC2)cc1 (stereo not given)	96*	6	2	-12	1	3
O=C(OCN1C(=O)c2ccccc2C1=O)c1cccnc1SC(F)F	-2	1	3	13	-1	-2
O=C(Nc1ccccc1C(=O)O)c1cccc(F)c1	x	-6	1	0	0	1
COCCN(C(=S)Nc1c(C)cccc1C)C(C)c1cccnc1 (stereo not given)	19	-1	-4	0	-1	1
CCCN(C(=O)CSc1nnc(-c2ccncc2)n1CCC)c1c(N)n(Cc2ccccc2)c(=O)[nH]c1=O	x	x	1	x	2	0
CC1=CC(=O)c2c(O)ccc(O)c2C1=O	-10	x	x	17*	x	x
N#CCC[C@@H]1CC[C@]2(CCCN(S(=O)(=O)C3CCCCC3)C2)O1	x	x	-3	x	3	x
CC1=NN(c2ccccc2)C(=O)/C1=C\c1sccc1C	-12	-6	-2	5	2	-11
CCOc1ccc(C(=O)Nc2ccc(N3CCN(C(C)=O)CC3)cc2)cc1[N+](=O)[O-]	22	-3	0	18*	0	-2
COc1cc2c(cc1OC)C(c1ccccc1)N(C(=O)CCl)CC2 (stereo not given)	-7	0	2	0	-5	8
Cc1cc(C(=O)C(=O)N(C)C)c(C)n1-c1ccc(Cl)c(Cl)c1	-1	-3	3	-3	-6	-3
COCCCNC(=O)Cn1cnc2c(OCc3ccccc3)ncnc21	4	1	-3	194*	1	-2
CS(=O)(=O)c1cccc(C(=O)OCCCC(=O)c2ccccc2)c1	-3	-5	1	4	-1	5
CC(=O)Nc1ccc(S(=O)(=O)NCC(=O)OCC(=O)N2CCc3ccccc32)cc1	22	x	-5	11*	12	5
CC(C)(C)N(NS(=O)(=O)c1ccc(F)cc1)c1ccccc1	u	-3	22*	-3	-4	-9
Nc1cc(C(F)(F)F)ccc1Nc1ccccc1	98*	16	4	-4	-1	-3
CN1CCN(C(=O)C[C@@H]2C=C[C@H](NS(=O)(=O)c3cccc(F)c3)[C@@H](CO)O2)CC1	x	x	-2	x	1	5
CCC(=O)Nc1ccc(C(=O)COC(=O)Cc2ccsc2)cc1	-1	3	-1	18*	5	2
COc1cc(/C=N/NC(=O)c2cc(-c3ccco3)nc3ccccc23)cc(OC)c1O	97*	-5	9	1	30	5
O=C(c1cnn(C(=O)c2cccc(S(=O)(=O)N3CCOCC3)c2)c1)c1cc(Cl)cc(Cl)c1O	x	x	x	-5	x	x
CCOC(=O)c1ccc(CSC(=N)N)o1	99*	-21	6	-4	-6	1
N#Cc1ccc(/C=C2\CC3(OC(=O)c4ccccc4)CCCN2C3)cc1 (stereo not given)	x	x	-1	x	2	x
